Assay outcomes from PubChem BioAssay.
CDC25B CDK2 inh = human CDC25B-CDK2/CyclinA binding inhibition; z-score (test concentration not listed); 94,000 compounds, 0.72% hits; HTRF CDC25B-CDK2/CyclinA binding, anti-His/anti-Flag; stronger effect = higher value; in the data active = z-score above about 3.2
TAR Tat displ = HIV-1 TAR-Tat binding disruption; HIV-1 TAR RNA, Tat peptide displacement FRET; stronger effect = higher value; z-score (concentration not given with the values); 100,000 compounds, 0.6% hits; AID 1259389; active = z-score of 3 or more in at least 2 runs
Each line names hits and unclear results; the compound was inactive in the other large screens. Compounds with a hit are over-represented: about 0.9% of the library has one in this group of screens.

Cc1c2c(=O)n(-c3nc4ccccc4s3)[nH]c2cc(=O)n1Cc1ccc(C(=O)O)cc1	TAR Tat displ 24
CC1(C)CC(=O)c2c(oc3ccc(NS(=O)(=O)c4ccc(Br)cc4)cc23)C1	none
Cc1ccc(CSc2nc3ncccc3[nH]2)cc1	none
O=C(NCCCO)Nc1ccc2nc(-c3ccccc3)c(-c3ccccc3)nc2c1	none (no result: TAR Tat displ)
O=c1c(O)c(-c2ccc(O)cc2O)oc2cc(O)cc(O)c12	TAR Tat displ 24.9
O=C(CCc1nc2sc3c(c2c(=O)[nH]1)CCCCC3)N1CCN(c2ncccn2)CC1	none (no result: CDC25B CDK2 inh)
CC(C)CC(=O)N[C@H](C(=O)N[C@H](C(=O)N[C@@H](CC(C)C)[C@@H](O)CC(=O)N[C@@H](C)C(=O)N[C@@H](CC(C)C)[C@@H](O)CC(=O)O)C(C)C)C(C)C	TAR Tat displ 19 (no result: CDC25B CDK2 inh)
COc1cc(-n2cnnn2)ccc1S(=O)(=O)N1CCCCC1	none
Cc1cc(C)c(C)c(OCc2nc(-c3ccccc3)no2)c1	none (no result: TAR Tat displ)
C/C(=C\COc1cc(=O)[nH]c2ccccc12)CCC(O)C(C)(C)O (stereo not given)	none (no result: CDC25B CDK2 inh)
Cc1cc(=O)oc2cc(O)cc(O)c12	none (no result: CDC25B CDK2 inh)
N#C/C(=C\Nc1ccccn1)C(=O)C1CC1	none (no result: TAR Tat displ)
CC1CCCCN1C(=O)CSc1nc(-c2ccco2)nc2cc(=O)[nH]n12 (stereo not given)	none (no result: CDC25B CDK2 inh)
CCOCCCNc1cc(N2CCN(c3ccccc3)CC2)c2noc3c2c1C(=O)c1ccccc1-3	none
Cc1ccc(N2C(=O)c3ccncc3C2=O)cc1	none
CCCS(=O)(=O)N1CCCc2ccc(NS(=O)(=O)c3cc(F)ccc3F)cc21	TAR Tat displ 7.25 (no result: CDC25B CDK2 inh)
COc1ccccc1N1CCN(Cc2cc(COC(C)C)c3cccnc3c2O)CC1	none
Cc1ccc2nc(CN3CCN(S(=O)(=O)c4cccc5nsnc45)CC3)oc2c1	none (no result: CDC25B CDK2 inh)
O=C1[C@H]2CSC3(C(=O)c4ccccc4C3=O)N2C(=O)[C@H]2CSC3(C(=O)c4ccccc4C3=O)N12	none (no result: TAR Tat displ)
CCc1nn2c(=O)c(S(=O)(=O)Nc3ccccc3)c(C)nc2s1	none
CC[C@]12CCCN3CCc4c(n(c5ccccc45)[C@](O)(C(=O)OC)C1)[C@@H]32	none (no result: CDC25B CDK2 inh)
CCC(=O)N1CCc2cc(Br)cc(S(=O)(=O)NCC3CCCN3CC)c21 (stereo not given)	CDC25B CDK2 inh 4.5 (no result: TAR Tat displ)
CC1CCCCC1NC(=O)C1(C)Cn2c(cc3occc32)C(=O)N1c1ccc(Cl)cc1 (stereo not given)	TAR Tat displ 7.6 (no result: CDC25B CDK2 inh)
O=C1COc2cc(-c3c(N4CCCC4)c(=O)c3=O)ccc2N1	TAR Tat displ 11 (no result: CDC25B CDK2 inh)
Cc1cc2c3c([nH]c2cc1S(=O)(=O)NCc1ccc(Cl)cc1)CC(C)(C)CC3=O	none (no result: CDC25B CDK2 inh)
COc1ccc(N2CSC3=C(C#N)C(c4ccc(SC)cc4)CC(=O)N3C2)c(OC)c1 (stereo not given)	none
c1ccc(-c2nc3c4ccccc4ccn3c2CN2CCOCC2)cc1	none
COC(=O)c1c(C)oc2ccc(NS(=O)(=O)c3ccc(Cl)cc3)cc12	none
CCOc1cc(C2CC(=O)N3CN(c4ccc(F)cc4)CSC3=C2C#N)ccc1O (stereo not given)	TAR Tat displ 30
O=C(Nc1ccc(Br)cc1)c1cccc(-n2cnnc2)n1	none (no result: CDC25B CDK2 inh)
CN(CCCNS(=O)(=O)c1ccc2c(c1)CCCC(=O)N2)C1CCCCC1	none (no result: CDC25B CDK2 inh)
O=C(O)C1CCCN1c1ncc(Cl)cc1[N+](=O)[O-] (stereo not given)	none (no result: CDC25B CDK2 inh)
COc1ccc(-c2nc3c4cnn(-c5ccc(C)c(C)c5)c4ncn3n2)cc1OC	none
O=c1[nH]c2ccc(NCc3cc(Br)ccc3OCc3ccccc3)cc2[nH]1	CDC25B CDK2 inh 13
Cc1ccc(-c2nc(SCc3cc(=O)c4cccc(Cl)c4[nH]3)n[nH]2)cc1	none (no result: CDC25B CDK2 inh)
CCOc1cccc2c1Oc1[nH]c(-c3cc(OC)c(OC)c(OC)c3)nc(=S)c1C2	none (no result: TAR Tat displ)
CC(=O)N1c2ccc(S(=O)(=O)N(C)CC(=O)Nc3cccnc3)cc2CC1C (stereo not given)	none (no result: CDC25B CDK2 inh)
O=C(O)c1ccccc1Nc1cc(N2CCCC2)c2noc3c2c1C(=O)c1ccccc1-3	TAR Tat displ 7.5
O=S1(=O)N=CNc2ccc(S(=O)(=O)N3CCN(c4cccc(Cl)c4)CC3)cc21	none (no result: CDC25B CDK2 inh)
O=C1CC(c2nc3ccccc3n2Cc2ccc(F)cc2)CN1Cc1ccccc1 (stereo not given)	none
Oc1ccc(CN2CCCCC2)c2cccnc12	CDC25B CDK2 inh 13.9
O=C(O)CNc1cc(N2CCCCC2)c2noc3c2c1C(=O)c1ccccc1-3	CDC25B CDK2 inh 4.4
CC1CCCC(NC(=O)C2(C)Cn3c(cc4occc43)C(=O)N2Cc2ccco2)C1C (stereo not given)	none (no result: CDC25B CDK2 inh)
O=c1c(O)c(-c2ccccc2O)oc2cc(O)cc(O)c12	none (no result: CDC25B CDK2 inh)
COc1ccc2nc(NC(=O)Nc3ccc4c(c3)N(C)C(=O)CS4)sc2c1	none
O=C1C(NCc2ccccc2)=C(NCc2ccccc2)C(=O)c2ccccc21	none (no result: TAR Tat displ)
Cc1ccccc1-c1noc2ncnc(NCc3ccc(Cl)cc3)c12	none (no result: CDC25B CDK2 inh)
COc1cccc(-c2nc3c(c(=O)[nH]2)Cc2ccccc2O3)c1O	none
Cc1nc(-n2cccc2)sc1C(=O)N1CCN(C)CC1	none
COCCNc1cc(N2CCN(C3CCCCC3)CC2)c2noc3c2c1C(=O)c1ccccc1-3	TAR Tat displ 8.1
CN(C)CCCNc1cc(N2CCN(c3ccccn3)CC2)c2noc3c2c1C(=O)c1ccccc1-3	TAR Tat displ 7.2
Cc1cc2c3c([nH]c2cc1S(=O)(=O)Nc1cccnc1)CCCC3=O	TAR Tat displ 7.6 (no result: CDC25B CDK2 inh)
CS(=O)(=O)Nc1nc2ccc(NC(=O)Cc3cccs3)cc2s1	TAR Tat displ 16 (no result: CDC25B CDK2 inh)
O=c1[nH]c2ccc(NCc3ccc4c(c3)OCO4)cc2[nH]1	none
Cc1ccc(CNC(=O)CN2C(=O)CSc3sc(CC(C)C)cc32)o1	none (no result: CDC25B CDK2 inh)
COc1ccccc1C1CC(=O)N2C(=C1C#N)SCC2(O)c1ccccc1 (stereo not given)	none (no result: TAR Tat displ)
COc1ccc2ccccc2c1C1CC(=O)N2CN(c3ccccc3)CSC2=C1C#N (stereo not given)	CDC25B CDK2 inh 4.8
COC(=O)C1=C(C(=O)OC)SC(=C2C(=S)C(C)(C)Nc3ccccc32)S1	CDC25B CDK2 inh 14
CCOC(=O)c1sc2ncnc(Oc3ccc4cnccc4c3)c2c1C	none (no result: CDC25B CDK2 inh)
Cc1cc(C(=O)C(=O)Nc2nnc(-c3ccco3)s2)c(C)n1-c1ccccc1Cl	TAR Tat displ 33.1
CCC12CN3CC(CC)(CN(C1)C3c1ccc(C(C)C)cc1)C2=O (stereo not given)	none (no result: TAR Tat displ)
O=C(CSc1ccsc1[N+](=O)[O-])Nc1cccc(F)c1	TAR Tat displ 5.2
N#Cc1c(-c2ccc(Cl)cc2)nc(SCC(=O)OCc2ccccc2)[nH]c1=O	none
CCOC(=O)c1sc(=S)n(-c2cccc3ccccc23)c1N	none (no result: CDC25B CDK2 inh)
O=S(=O)(O)O	none (no result: TAR Tat displ)
COc1ccc(Br)cc1C1C(C#N)=C(N)Oc2cc(O)ccc21 (stereo not given)	none
O=C(Nc1ccc(O)cc1)c1cccc(-n2cnnc2)n1	TAR Tat displ 12 (no result: CDC25B CDK2 inh)
O=C1CC(c2ccco2)CC2=C1C(c1ccco1)Nc1ccccc1N2 (stereo not given)	none
O=C(NC1CCCC1)c1ccc(N2CCOc3ccc(Cl)cc32)s1	none (no result: CDC25B CDK2 inh)
COc1ccccc1-c1cc(C(=O)Nc2cccc(O)c2)no1	none (no result: TAR Tat displ)
COc1cccc(-c2nc3c(c(=O)[nH]2)Cc2cc(Cl)ccc2O3)c1O	TAR Tat displ 4.9
O=c1c2[nH]c3ccc(F)cc3c2ncn1Cc1ccc(F)cc1	none
